Experimental data from PubChem BioAssay AID493170 (National Center for Advancing Translational Sciences (NCATS), 2011).
Inconclusive results are not listed. Values without a mark were called inactive. Calls of active or inactive are those of the source. Calls follow the shape of the dose curve; as a rule, active = well fitted inhibition curve with a large enough effect; inconclusive = small, poorly fitted or top-dose-only effect, or effect the other way; inactive = flat fitted curve, though single readings scatter.

target: Ubiquitin carboxyl-terminal hydrolase 2 (Homo sapiens) (UniProt O75604); test: Ub-rhodamine 110 based assay for inhibitors Ubiquitin-specific Protease USP2a; settings: USP2a Ub-rhodamine110 cleavage, fluorescence; series mostly up to 38.3 µM; activity change, negative = inhibition: at the top concentration; also: nearly all actives have a fitted effect of over 50% in size
Outline: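 Kinetic fluorescence (485/531 nm) read each minute over 7 min after adding Ub-Rhod110 (150 nM final) to USP2a (5 nM final). The enzyme had 30 min RT exposure to compounds beforehand in Tris pH 8.0 buffer with CaCl2, CHAPS and beta-ME.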
% is scaled to controls: 0 for no effect and ±100 for the full control effect; potency is read from the fitted curve at half-maximal effect.

Ubiquitin carboxyl-terminal hydrolase 2 (Homo sapiens), sequence (O75604 whole entry, looked up): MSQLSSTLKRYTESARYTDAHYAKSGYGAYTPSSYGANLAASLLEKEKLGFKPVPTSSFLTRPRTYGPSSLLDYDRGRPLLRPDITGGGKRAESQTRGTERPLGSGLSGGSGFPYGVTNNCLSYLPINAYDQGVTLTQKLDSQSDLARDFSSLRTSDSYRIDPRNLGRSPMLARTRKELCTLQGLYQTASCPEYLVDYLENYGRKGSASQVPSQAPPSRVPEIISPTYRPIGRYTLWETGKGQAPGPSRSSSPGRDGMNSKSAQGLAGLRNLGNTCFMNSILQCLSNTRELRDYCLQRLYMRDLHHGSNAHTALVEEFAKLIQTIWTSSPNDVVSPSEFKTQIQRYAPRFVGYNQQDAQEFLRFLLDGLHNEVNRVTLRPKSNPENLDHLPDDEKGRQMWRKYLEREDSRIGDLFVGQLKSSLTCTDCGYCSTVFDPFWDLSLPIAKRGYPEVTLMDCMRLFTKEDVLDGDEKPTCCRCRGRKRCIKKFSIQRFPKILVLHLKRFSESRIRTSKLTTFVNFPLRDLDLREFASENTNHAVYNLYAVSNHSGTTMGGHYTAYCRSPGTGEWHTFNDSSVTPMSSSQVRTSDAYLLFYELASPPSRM

Row | Structure (SMILES) | activity change, negative = inhibition [%] | Potency
1 | C(=N\N(c1ccccc1)c1ccccc1)/c1ccccn1 | -9.06 | –
2 | CCC(C(=O)Nc1nnc(-c2ccco2)s1)c1ccccc1 (centres undefined) | -13.1 | –
3 | CCOc1cc(/C=C/c2nc3cc(C)c(C)cc3s2)ccc1OCC(=O)N1CCOCC1 | -17 | –
4 | CN(C)c1ccc(C(CN)c2c[nH]c3ccccc23)cc1 (centres undefined) | -5.84 | –
5 | CCCc1nc(SCC(N)=O)[nH]c(=O)c1CC | 0.11 | –
6 | O=C(CCS(=O)(=O)c1ccc(Br)s1)NC1CCCC1 | -7.53 | –
7 | O=C(O)C(Cc1ccccc1)N1C(=O)/C(=C/C=C/c2ccco2)SC1=S (centres undefined) | – | 11.2 µM (active)
8 | O=C(/C(=N/N=C/c1ccc(O)c(O)c1O)c1ccccc1)c1ccccc1 | – | 2.51 µM (active)
9 | COCCn1c(SCC(=O)Nc2cc(C)on2)nnc1-c1ccccc1 | -6.78 | –
10 | CCCNC(=O)NCc1ccc(N2CCCC2=O)cc1 | -7.89 | –
11 | CCN(CC)c1ccc2nc3ccccc3[n+](CC)c2c1 | -12.3 | –
12 | O=C(N/C(=C/c1cccnc1)C(=O)N1CCOCC1)c1ccco1 | -3.6 | –
13 | CCOc1ccc(NC(=O)CSc2nnc(Cn3c(=O)sc4ccccc43)n2C)cc1 | -1.33 | –
14 | O=C(Nc1nnc(SCC(=O)N2CCCC2)s1)C1CC(=O)N(c2ccc(F)cc2)C1 (centres undefined) | – | 11.2 µM (active)
15 | CCN(CC)S(=O)(=O)c1ccc(-c2nnc(SCC(=O)Nc3ccc4c(c3)OCO4)o2)cc1 | – | 10 µM (active)
16 | O=C(O)/C=C/c1ccc(S(=O)(=O)Nc2ccccc2C(=O)Nc2ccc(F)cc2)cc1 | -20.3 | –
17 | CCCCCCCCCCOC(=O)Cn1c(COc2ccc(OC)cc2)[n+](C)c2ccccc21 | -10.1 | –
18 | O=C(OCc1ccccc1)C1CCCN1C(=O)c1cccs1 (centres undefined) | -1.26 | –
19 | CCOC(=O)N1CCN(S(=O)(=O)c2ccc(C)cc2)C1c1ccc(OC)cc1 (centres undefined) | -18.1 | –
20 | Oc1ccc(/C=N/NC(=S)N/N=C/c2ccc(O)cc2)cc1 | -8.74 | –

Row | Structure (SMILES) | activity change, negative = inhibition [%] | Potency
21 | FC(F)(F)c1cnc2c(c1)Nc1ccccc1S2 | 5.47 | –
22 | COC(=O)CCC(=O)Nc1sc2c(c1C#N)CCCC2 | -9.38 | –
23 | O=C(Nc1ccccc1)c1cc(Cl)nc2ccccc12 | -4.81 | –
24 | COc1ccc(NC(=O)c2cc(-c3ccco3)nc3ccccc23)cc1S(=O)(=O)N1CCOCC1 | – | 4.47 µM (active)
25 | Cc1ccc(SCc2cc(=O)c3c(=O)n(-c4ccccc4)[nH]c3[nH]2)cc1 | -19 | –
26 | O=C(CCCN1C(=O)c2ccccc2C1=O)NC1=NCCS1 | 2.18 | –
27 | CC(C)c1ccc(NC(=O)C(c2ccc3c(c2)OCO3)N2CCCCC2)cc1 (centres undefined) | -8.46 | –
28 | CCOc1ccc(CCn2c(-c3ccco3)nc3ccccc3c2=O)cc1OCC | -9.5 | –
29 | CCOC(=O)N1CCN(CC(=O)n2c(C)c(C)c3ccccc32)CC1 | -10.6 | –
30 | COc1cc(/C=C/[N+](=O)[O-])ccc1OCc1cccc(C(=O)O)c1 | -20.5 | –
31 | Cc1cc(-c2nnc3n2N=C(c2ccc(-c4ccccc4)cc2)CS3)n[nH]1 | – | 11.2 µM (active)
32 | CC1CCc2c(sc3nc(CN4CCOCC4)nc(NS(=O)(=O)c4cccc([N+](=O)[O-])c4)c23)C1 (centres undefined) | – | 10 µM (active)
33 | NC(=O)c1c(NC(=O)CSc2nnc(-c3ccco3)n2-c2ccccc2)sc2c1CCC2 | – | 5.01 µM (active)
34 | Cc1ccc(NC(=O)CN2C(=O)N/C(=C/c3ccco3)C2=O)cc1 | – | 3.98 µM (active)
35 | O=c1oc2ccccc2n1Cn1c(=O)oc2ccccc21 | -7.91 | –
36 | CCCOc1ccc(/C=C2\SC(=S)N(CC3CCCO3)C2=O)cc1 (centres undefined) | -7.91 | –
37 | O=C(CC(C(=O)O)C1CCCO1)NCCc1ccc2c(c1)OCO2 (centres undefined) | -13.1 | –
38 | Cn1c(SCc2nc3ccccc3s2)nnc1-c1cccs1 | -11.3 | –
39 | c1ccc(Nc2c3c(nc4ncnn24)CCC3)cc1 | -0.0764 | –
